# High-throughput results: PubChem BioAssay, several laboratories
# IEC-6 tox: counter-screen for KLF5 inhibitors: cytotoxicity in IEC-6 cells; inhibition, % at 5 µM; 290,000 tested, 0.78% active; IEC-6 cytotoxicity, luminescence viability; in the data active means inhibition above about 22%
# CSC inhib: blocks cancer stem cells | 300,000 tested, 1.1% active | cancer stem cell-like cells viability, luminescence | inhibition, % at 7.5 µM | AID 2717; in the data active means inhibition above about 75%; inconclusive means no clear call, values can overlap the other calls; tested in HMLE shEcad cells
# SKKanGAS inh: SKKanGAS growth inhibition. S. pyogenes SKKanGAS, kanamycin growth, BacTiter-Glo, 6 h. AID 1662. 300,000 tested, 1.3% active. inhibition, % at 7.5 µM;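 active means mean replicate score, as percent of positive control median, at least 50; inconclusive means mean below 50 but one replicate at or above 50; inactive means mean and every replicate below 50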;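 further: strain carries kanamycin resistance gene driven by streptokinase promoter and grows in 40 µg/ml kanamycin; loss of luminescence reflects streptokinase promoter inhibition or plain growth inhibition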
# KLF5 inh: kruppel-like factor 5 inhibition; DLD-1 KLF5 promoter-luciferase reporter, luminescence; inhibition, % at 5 µM; 290,000 tested, 0.23% active;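 active means inhibition above a per-plate limit of that plate's mean compound inhibition plus 3 SD, cut at about 60% in these data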;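 further: higher means less KLF5 promoter-driven luciferase light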
# aSyn 5UTR inh: 5' untranslated region of α-synuclein, MLPCN primary screen. alpha-synuclein 5'UTR reporter, inhibitor activity. 300,000 tested, 0.82% active. inhibition, % (tested at 7.5 µM). AID 1813; in the data active means inhibition above about 60%; inconclusive means no clear call, values can overlap the other calls;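 further: H4 neuroglioblastoma cells stably carrying SNCA 5'UTR luciferase fusion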
# Hits are given with their value; 0 = inactive; ? = inconclusive; - = not tested or not shown. Rows were chosen to be rich in hits. Some 3% of all compounds tested hit in one or more screens of this group.
SMILES,IEC-6 tox,CSC inhib,SKKanGAS inh,KLF5 inh,aSyn 5UTR inh
Cc1ccc2[nH]c(O)c(N=NC(=O)c3ccc(NS(=O)(=O)c4cccs4)cc3)c2c1,0,0,76,0,0
O=C(Oc1c(-c2ccccc2)c(=O)n2c3c(cccc13)CC2)c1cccc([N+](=O)[O-])c1,0,0,0,0,77
CC(C)NC(=O)COc1coc(CN2CCN(c3ccccc3)CC2)cc1=O,0,0,0,0,0
CCOC(=O)c1sc(NC(=O)Nc2ccccc2F)nc1C,0,0,0,0,70
CN1C(=O)/C(=C/c2ccc(C(F)(F)F)cc2)Sc2ccc(C(=O)N3CCN(c4ccccn4)CC3)cc21,0,0,104,0,0
COc1ccc(NC(=O)COC(=O)C(NC(=O)c2ccc(C)cc2)C(C)C)cn1 (centres undefined),-,0,-,-,-
Cc1c(CCC(=O)N2CCC[C@H]2C(=O)O)c(=O)oc2cc3oc4c(c3cc12)CCCC4,0,0,0,0,76.9
COc1cnc(-c2ccccn2)nc1Sc1c(Cl)cccc1Cl,0,0,0,0,0
Cc1ccc(-n2sc3ccccc3c2=O)cc1,0,0,96,0,0
COc1ccc(C2(CNC(=O)c3ccccc3[N+](=O)[O-])CCOCC2)cc1,0,0,0,0,0
CC(=O)NNC(=S)NC(=O)c1ccc(C)cc1,0,-,0,0,0
CN(C)CC/C=C1\c2ccc(F)cc2Sc2cc(F)c(Cl)cc21,-,82.7,0,-,103.4
COCCN(C(=O)CSc1nnc(-c2cccc(OC)c2)n1C)c1c(N)n(Cc2ccccc2)c(=O)[nH]c1=O,0,0,0,0,0
COc1ccc2oc(=O)c(/C(N)=N/NC(=O)c3ccncc3)cc2c1,0,-,0,0,0
CC(/C=C1\SC(=S)N(c2ccc(C(=O)O)cc2)C1=O)=C\c1ccccc1,0,76,116,0,0
Nc1c(-c2ccccc2)c(CSc2nc3ccccc3[nH]2)nn1-c1ccc(Cl)cc1,0,0,0,0,0
COc1ccc(NC(=O)Cn2nnc(C(=O)NCc3ccc4c(c3)OCO4)c2N)cc1,0,0,0,0,0
O=C(Nc1cccc(Cl)c1N1CCOCC1)c1ccc([N+](=O)[O-])o1,0,-,0,0,0
CC(=O)c1c(C)[nH]c(C(=O)OCCOc2ccccc2)c1C,0,0,0,0,67
CCOC(=O)c1ccc(NC(=O)c2nc[nH]c2C(=O)NCCCNC(=O)c2[nH]cnc2C(=O)Nc2ccc(C(=O)OCC)cc2)cc1,-,0,-,-,-
COc1ccc(S(=O)(=O)/N=C2/NC(=O)/C(=C\c3cc(OC)c(OC)cc3[N+](=O)[O-])S2)cc1,0,0,0,0,0
Cn1c(-c2ccccc2)cnc1SCC(=O)N1CCCCC1,0,0,0,0,82.8
O=C(O)c1cccc(N/N=C/C2=C(Cl)c3cc(Cl)ccc3SC2)c1,0,-,106,0,0
C=CC[n+]1c(-c2ccc(C)cc2)csc1Nc1ccc(NC(C)=O)cc1,0,-,0,0,100
Oc1c(C=Nc2cccc3cccnc23)sc2ccccc12,0,0,94,0,0
SMILES,IEC-6 tox,CSC inhib,SKKanGAS inh,KLF5 inh,aSyn 5UTR inh
O=[N+]([O-])c1cc(Cl)cc(/C=N/NC(=S)Nc2ccc(S(=O)(=O)N3CCOCC3)cc2)c1O,0,0,93.8,0,0
Oc1c(N=NC(=S)Nc2ccccc2F)c2ccccc2n1Cc1cccc(Cl)c1,0,0,52,0,0
COc1ccc(C(=O)Nc2cc([N+](=O)[O-])ccc2N2CCCC2)cc1,0,0,0,0,0
CCOc1ccc2c(c1)C(C)=CC(C)(C)N2S(=O)(=O)c1ccc(F)cc1,0,0,0,0,0
CC(=O)N1C(=O)N(C(C)=O)C2C1N(C)C(=O)N2C(C)=O (centres undefined),0,0,0,0,0
O=C1c2ccccc2NC(c2ccc(-c3ccc(Br)cc3)o2)N1O (centres undefined),0,103,0,0,0
COc1ccc(C(=O)N/N=C/c2c[nH]c3ccccc23)cc1,0,0,0,0,0
Cc1ccc(-n2[nH]c(C)c(/C=N/c3ccccn3)c2=O)cc1,0,0,0,0,0
CCC(=O)NCCc1nc2cc(NC(=O)c3ccc(F)cc3)ccc2n1C,0,0,0,0,0
CCN(CC(=O)Nc1ccc(NC(C)=O)cc1)C(=O)c1cccc(S(=O)(=O)N2c3ccccc3CC2C)c1 (centres undefined),-,0,0,-,0
CC1CC(C)CN(c2ncc3c(n2)CC(c2ccccc2Cl)CC3=O)C1 (centres undefined),0,84,63,0,0
CCCCCOc1ccc(NC(=O)C(=O)NCCCn2ccnc2)cc1,0,0,0,0,63
CCN(CC)S(=O)(=O)c1ccc(Cl)c(NC(=O)COc2ccc(OC)cc2)c1,0,0,0,0,0
CN(C)CCNc1ncnc2c1sc1nc(N3CCOCC3)c3c(c12)CC(C)(C)SC3,0,0,0,0,71.6
COc1ccc(C(=O)NC(=S)NNC(=O)c2cnccn2)cc1,0,88,0,0,0
COc1cc(/C=N/NC(=O)c2cc(-c3cccn3C)n[nH]2)cc(OC)c1OC,0,0,63,0,0
COc1c(Cl)cnn(-c2ccc(C)cc2)c1=O,0,0,0,0,0
CC1C(=O)C(C)C(c2cc(Cl)ccc2O)NC1c1cc(Cl)ccc1O (centres undefined),0,0,74,0,0
CCOc1ccc(S(=O)(=O)N2CCCC(C(=O)N3CCCC3)C2)cc1 (centres undefined),0,0,0,0,0
COC(=O)c1cc(=O)n(CCc2ccc(OC)cc2)c(=Nc2ccc(F)c(Cl)c2)s1,0,100,0,0,0
CN(c1ccccc1)c1ccc(/C=C(\C#N)c2nnc3n2CCCCC3)cc1[N+](=O)[O-],0,80.0,0,0,0
COc1ccc(NC(=O)C(=O)NNC(=O)C(C)Oc2ccc(Cl)cc2Cl)cc1 (centres undefined),0,-,71,0,0
COc1cccc(/C=N/NC(=O)c2cc3cc([N+](=O)[O-])ccc3s2)c1O,0,106.1,0,0,107.0
CCN(CC)C(=O)c1ccccc1NC(=O)CN1C(=O)c2ccccc2S1(=O)=O,0,-,0,0,0
CCCSC(=S)c1c(C)[nH]n(-c2ccccc2)c1=O,0,0,89,0,0
SMILES,IEC-6 tox,CSC inhib,SKKanGAS inh,KLF5 inh,aSyn 5UTR inh
C[C@@H](NC(=O)c1[nH]cnc1C(=O)Nc1ccccc1)c1ccccc1,-,0,-,-,-
COc1cc([N+](=O)[O-])cc(/C=N/NC(=O)C(C)Nc2cccc(C)c2)c1O (centres undefined),0,-,58.6,0,0
Cc1ccc(-n2nnnc2-c2cccc(C)c2)cc1,0,0,0,0,0
Cn1cc([N+](=O)[O-])c(C(=O)Nc2ccc(-c3nc4ccccc4[nH]3)cc2)n1,25,0,0,0,0
CCOc1ccc(/C=C/c2nc(C#N)c(NCCCN(C)C)o2)cc1,0,0,0,0,0
COc1ccc2cc(C(=O)N/N=C/c3sc4ccccc4c3O)ccc2c1,0,147,0,0,0
S=c1[nH]nc(CSCCOc2ccc(Cl)cc2Cl)o1,0,0,0,0,0
Cc1ccc(C(=O)Nc2ncc([N+](=O)[O-])s2)cc1,0,0,0,87,69
